This note sets out measurements from ChEMBL document CHEMBL1157539, “Thousands of chemical starting points for antimalarial lead identification” (Nature, 2010).

This assay has as its system Plasmodium falciparum. The experiment in a line: GSK_TCMDC: Inhibition of Plasmodium falciparum Dd2 in whole red blood cells, using parasite LDH activity as an index of growth. Test compounds present at 2uM. It is filed as functional.
As usually defined, the Inhibition is how much of the control response was suppressed. The low end stands for a response near the control, the high end for a response far below the control. `Cc1ccc2c(c1)c(C1CCN(C(=O)c3ccc([N+](=O)[O-])o3)CC1)cn2C` yielded an Inhibition of 76%.
The figure for `COc1ccc(-c2csc(NC(=O)CCC(=O)O)n2)cc1OC` is 0%.
In the case of `Fc1ccc2[nH]c(-c3cccc(-c4cccc(CNCc5cnn(-c6ccccc6)n5)c4)c3)nc2c1.O=C(O)C(F)(F)F` it was 57%; in that of `Cl.N=C(N)NN=Cc1c2ccccc2c(Cl)c2ccc(Cl)cc12`, 89%; in that of `CN1CCN(CC(=O)Nc2ccc(-c3ccc(-c4nc5cc(C(F)(F)F)ccc5[nH]4)cc3)cc2)CC1`, 98%.
As for `O=C(C=Cc1ccc(F)cc1)N1CCN(S(=O)(=O)c2ccc(Cl)cc2)CC1`, the Inhibition came out at 93%.
The figure for `O=C(NC1CCN(Cc2ccccc2)C1)c1ccc(Nc2ccc(Br)cc2)nc1.O=C(O)C(F)(F)F` (configuration not stated) is 21%; for `N#CN1CC[C@@H](OC(=O)N[C@@H]2C[C@H]2c2ccccc2)C1` it is 56%.
As to `O=C(/C=C/c1ccc(Cl)c(Cl)c1)N1CCCC(CCCN2CCC(c3c[nH]c4ccccc34)CC2)C1` (configuration not stated), the Inhibition is 15%.
The figure for `CCOC(=O)c1c(C)n(-c2ccccc2)c2ccc(O)cc12` is 87%; for `N.Nc1nc2c(ncn2COC2COP(=O)(O)OC2)c(=O)[nH]1` (configuration not stated) it is 54%.
The figure for `COc1cc(N(C)Cc2cnc3nc(N)nc(N)c3n2)cc(OC)c1OC` is 2%; for `COc1cccc(Cc2c(C)nc3nc(N)nc(N)c3c2C)c1.Cl` it is 1%.
The figure for `O=C(NCCc1ccc(O)cc1)n1c2ccccc2c2ccccc21` is 76%; for `Cc1ccc2c(c1)nc(N)n2C[C@H](O)c1ccccc1` it is 74%.
`NC(=O)c1ccc(NC(=O)CN(Cc2ccc(Cl)cc2)S(=O)(=O)c2ccccc2)cc1` displayed an Inhibition of 75%.
In the case of `CN1CCC(C(=O)N(Cc2ccc(-c3ccc(CNCCc4ccc(S(C)(=O)=O)cc4)cn3)cc2)Cc2ccc3c(c2)OCO3)CC1.O=C(O)C(F)(F)F`, the Inhibition turned out to be 51%.
In the case of `CC(Cc1ccc(CN(CC(N)=O)Cc2ccc(CC(C)NCCc3cccc(Cl)c3)cc2)cc1)NCCc1cccc(Cl)c1.O=C(O)C(F)(F)F` (configuration not stated) it was 68%.
In the case of `COC(=O)c1cccc(CNCc2cccc(-c3ccc(-c4nc5ccccc5[nH]4)s3)c2)c1.O=C(O)C(F)(F)F` it was 59%.
As to `CCN(CC)CC#Cc1ccc2[nH]c(C)c(Cl)c(=O)c2c1`, the Inhibition came to 95%.
Take `CCCCNCc1ccc(-c2nc(CN(CCCn3ccnc3)C(=O)Nc3ccc(CC)cc3)cs2)cc1.O=C(O)C(F)(F)F`: the Inhibition stood at 56%.
As for `O=C(N[C@@H](Cc1ccccc1)C(=O)NCCN1CCCCC1)c1ccc(O)c(-c2cccc(C(F)(F)F)c2)c1`, the Inhibition was determined as 3%.
The figure for `O=c1c(Br)ccccc1Br` is 41%; for `Cc1[nH]c2ccc(NS(C)(=O)=O)cc2c1C1CCN(CCC2CCN(C(=O)/C=C/c3ccc(Cl)c(Cl)c3)CC2)CC1` it is 94%.
On to `CCn1c(Sc2ccc(C#N)c([N+](=O)[O-])c2)nnc1-c1cccc(Cl)c1`, for which the Inhibition is listed as 88%.
The figure for `CC(=O)Nc1ccc(CN(Cc2ccc(F)cc2)Cc2ccc3c(c2)OCO3)cc1` is 87%.
The figure for `COc1ccc2nccc([C@@H](O)CN3CCC(NCc4ccc5scnc5c4)CC3)c2c1.O=C(O)C(=O)O` is 93%.
Turning to `O=C(O)C(F)(F)F.O=C1CCCN1CCCNCc1ccc(-c2cccc(-c3nc4cc(F)ccc4[nH]3)c2)cc1`, the Inhibition amounted to 8%.
Consider `CC(C)Cc1ccc(N2CCN(CCCCNC(=O)c3ccc(NC(=O)c4ccc(Cl)c(Cl)c4)cc3)CC2)cc1`, for which the Inhibition is 25%.
`O=C(Cc1ccc(NC(=O)c2ccc(O)c(-c3ccc(Cl)c(Cl)c3)c2)cc1)NCCc1ccc(Cl)c(Cl)c1` returned an Inhibition of 88%.
In the case of `N=C(N)NC(=O)Nc1cc(Cl)c(Cl)c(C(F)(F)F)c1` it was 99%.
In the case of `CCOc1cc(N)c2nc3ccc([N+](=O)[O-])cc3cc2c1` it was 78%.
In the case of `COc1ccc2nccc([C@@H](O)CN3CCC(NC(=O)C(c4cc5ccccc5s4)N4CCN(c5ccccc5OC)CC4)CC3)c2c1` (some centres not stated) it was 88%; in that of `O=C(NCCCCN1CCC(c2ccc3c(c2OCC2CC2)CCCC3)CC1)c1ccc(NC(=O)c2ccc(Cl)cc2)cc1`, 93%; in that of `CC(=O)N(C)C1CCN(Cc2ccc(-c3ccc(-c4nc5cc(F)ccc5[nH]4)s3)cc2)C1.O=C(O)C(F)(F)F` (configuration not stated), 22%.
`O=C(Nc1cccc(-c2cccc(-c3nc4cc(C(F)(F)F)ccc4[nH]3)c2)c1)c1ccc(=O)[nH]n1`: the Inhibition was 26%.
With `COc1ccc2nccc([C@@H](O)CN3CCC(NCc4cc5cc(OC(F)(F)F)ccc5[nH]4)CC3)c2c1.O=C(O)C(=O)O`, the Inhibition was 82%.
